Test results reported in PubChem BioAssay AID1159580 (chemical genetic matrix, 2015).
Values joined by “and” are separate entries in the source; they are usually repeats but may differ in a detail not shown here. Equal values may be shown once. The campaign covered roughly 5,500 compounds. About 2,000 (36%) were called active. Roughly 18% stayed inconclusive and do not appear here. No stated cut-off is given here; in the data, active means normalized growth mostly below about 0.91 (no sharp cut-off); inconclusive means no clear call, values can overlap the other calls; inactive means mostly above about 0.92. The list shows a part of the results.

Assay: chemical genetic growth profiling, strain panel (AID 1159580);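 further: tested at 20 µM; growth read once vehicle control cultures reached saturation at 30 °C; 1 = growth at the plate median or of vehicle wells; lower values mean less growth of the strain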
Conditions: growth OD

Measured: normalized growth

CC[N+](CC)(CC)CCOc1cccc(OCC[N+](CC)(CC)CC)c1OCC[N+](CC)(CC)CC
inactive: S. cerevisiae deletion strains, locus YJR066W, strain TOR1, active compounds read low 0.953 | S. cerevisiae deletion strains, locus YKL009W, strain mrt4, active compounds read low 0.99 | S. cerevisiae deletion strains, locus YKL068W, active compounds read low 1 | S. cerevisiae deletion strains, locus YKL085W, strain MDH1 (second series), active compounds read low 1.02 | S. cerevisiae deletion strains, locus YKL085W, strain MDH1, active compounds read low 1.02 | S. cerevisiae deletion strains, locus YKL160W, strain elf1, active compounds read low 1.04 | S. cerevisiae deletion strains, locus YKR001C, strain vps1, active compounds read low 1 | S. cerevisiae deletion strains, locus YKR026C, strain gcn3, active compounds read low 1.01 | S. cerevisiae deletion strains, locus YKR091W, strain srl3, active compounds read low 1.02 | S. cerevisiae deletion strains, locus YLL001W, strain dnm1, active compounds read low 1.04 | S. cerevisiae deletion strains, locus YLL026W, active compounds read low 1.01 | S. cerevisiae deletion strains, locus YLL041C, strain sdh2, active compounds read low 1.01 | S. cerevisiae deletion strains, locus YLR027C, strain aat2, active compounds read low 1.02 | S. cerevisiae deletion strains, locus YLR039C, strain RIC1, active compounds read low 1.11 | S. cerevisiae deletion strains, locus YLR058C, strain SHM2, active compounds read low 1.03 | S. cerevisiae deletion strains, locus YLR102C, strain apc9, active compounds read low 1.01 | S. cerevisiae deletion strains, locus YLR113W, strain HOG1, active compounds read low 0.977 | S. cerevisiae deletion strains, locus YLR221C, strain rsa3, active compounds read low 1.02 | S. cerevisiae deletion strains, locus YLR258W, strain gsy2, active compounds read low 1.01 | S. cerevisiae deletion strains, locus YLR262C, strain YPT6 (second series), active compounds read low 1.05 | S. cerevisiae deletion strains, locus YLR262C, strain YPT6, active compounds read low 1.07 | S. cerevisiae deletion strains, locus YLR268W, strain sec22, active compounds read low 1.01 | S. cerevisiae deletion strains, locus YLR320W, strain mms22, active compounds read low 1.03 | S. cerevisiae deletion strains, locus YLR330W, strain CHS5, active compounds read low 1.01 | S. cerevisiae deletion strains, locus YLR342W, strain FKS1 (second series), active compounds read low 0.996 | S. cerevisiae deletion strains, locus YLR342W, strain FKS1, active compounds read low 1.02 | S. cerevisiae deletion strains, locus YLR357W, strain rsc2, active compounds read low 1 | S. cerevisiae deletion strains, locus YLR370C, strain arc18, active compounds read low 1.01 | S. cerevisiae deletion strains, locus YLR371W, strain rom2, active compounds read low 1.01 | S. cerevisiae deletion strains, locus YLR384C, strain iki3, active compounds read low 1.02 | S. cerevisiae deletion strains, locus YLR418C, strain cdc73, active compounds read low 1.02 | S. cerevisiae deletion strains, locus YML016C, strain PPZ1, active compounds read low 1.01 | S. cerevisiae deletion strains, locus YML032C, strain rad52, active compounds read low 1 | S. cerevisiae deletion strains, locus YML120C, strain ndi1, active compounds read low 1.03 | S. cerevisiae deletion strains, locus YML124C, strain tub3, active compounds read low 1.01 | S. cerevisiae deletion strains, locus YMR058W, strain fet3, active compounds read low 1.01 | S. cerevisiae deletion strains, locus YMR078C, strain ctf18, active compounds read low 1.02 | S. cerevisiae deletion strains, locus YMR125W, strain sto1, active compounds read low 1.01 | S. cerevisiae deletion strains, locus YMR129W, active compounds read low 1.01 | S. cerevisiae deletion strains, locus YMR205C, strain PFK2, active compounds read low 1.03 | S. cerevisiae deletion strains, locus YMR223W, strain ubp8, active compounds read low 1.02 | S. cerevisiae deletion strains, locus YMR231W, strain pep5, active compounds read low 1.01 | S. cerevisiae deletion strains, locus YMR263W, strain SAP30, active compounds read low 0.995 | S. cerevisiae deletion strains, locus YMR307W, strain GAS1, active compounds read low 1.02 | S. cerevisiae deletion strains, locus YNL067W, strain RPL9B, active compounds read low 1.01 | S. cerevisiae deletion strains, locus YNL071W, strain lat1, active compounds read low 1.01 | S. cerevisiae deletion strains, locus YNL128W, strain TEP1, active compounds read low 1.02 | S. cerevisiae deletion strains, locus YNL153C, strain GIM3, active compounds read low 1.01 | S. cerevisiae deletion strains, locus YNL175C, strain NOP13, active compounds read low 0.987 | S. cerevisiae deletion strains, locus YNL183C, strain NPR1, active compounds read low 0.969 | S. cerevisiae deletion strains, locus YNL197C, strain WHI3, active compounds read low 0.987 | S. cerevisiae deletion strains, locus YNL209W, strain ssb2, active compounds read low 1.02 | S. cerevisiae deletion strains, locus YNL224C, strain SQS1, active compounds read low 0.997 | S. cerevisiae deletion strains, locus YNL233W, strain BNI4, active compounds read low 1.02 | S. cerevisiae deletion strains, locus YNL248C, strain rpa49, active compounds read low 1 | S. cerevisiae deletion strains, locus YNL250W, strain rad50, active compounds read low 1.05 | S. cerevisiae deletion strains, locus YNL271C, strain bni1, active compounds read low 1.01 | S. cerevisiae deletion strains, locus YNL298W, strain CLA4, active compounds read low 1.01 | S. cerevisiae deletion strains, locus YNL307C, strain MCK1, active compounds read low 1.02 | S. cerevisiae deletion strains, locus YNL322C, strain KRE1 (second series), active compounds read low 1.02 | S. cerevisiae deletion strains, locus YNL322C, strain KRE1, active compounds read low 1 and 1.01 | S. cerevisiae deletion strains, locus YNR049C, strain mso1, active compounds read low 1.02 | S. cerevisiae deletion strains, locus YNR052C, strain pop2, active compounds read low 1.02 | S. cerevisiae deletion strains, locus YOL006C, strain TOP1, active compounds read low 1.04 | S. cerevisiae deletion strains, locus YOL012C, strain htz1 0.763 | S. cerevisiae deletion strains, locus YOL147C, strain pex11, active compounds read low 1 | S. cerevisiae deletion strains, locus YOR001W, strain rrp6, active compounds read low 1 | S. cerevisiae deletion strains, locus YOR061W, strain CKA2, active compounds read low 1.01 | S. cerevisiae deletion strains, locus YOR069W, strain VPS5, active compounds read low 1.01 | S. cerevisiae deletion strains, locus YOR070C, strain gyp1, active compounds read low 1.02 | S. cerevisiae deletion strains, locus YOR080W, strain dia2, active compounds read low 1.02 | S. cerevisiae deletion strains, locus YOR083W, strain WHI5 (second series), active compounds read low 0.998 | S. cerevisiae deletion strains, locus YOR083W, strain WHI5, active compounds read low 1.04 | S. cerevisiae deletion strains, locus YOR106W, strain vam3, active compounds read low 1.02 | S. cerevisiae deletion strains, locus YOR136W, strain idh2, active compounds read low 1 | S. cerevisiae deletion strains, locus YOR144C, strain elg1, active compounds read low 1.01 | S. cerevisiae deletion strains, locus YOR184W, strain ser1, active compounds read low 1.04 | S. cerevisiae deletion strains, locus YOR231W, strain MKK1, active compounds read low 1 | S. cerevisiae deletion strains, locus YOR265W, strain rbl2, active compounds read low 1.01 | S. cerevisiae deletion strains, locus YOR270C, strain vph1, active compounds read low 1.04 | S. cerevisiae deletion strains, locus YOR290C, strain snf2, active compounds read low 0.958 | S. cerevisiae deletion strains, locus YOR316C, strain cot1, active compounds read low 1.02 | S. cerevisiae deletion strains, locus YPL051W, strain arl3, active compounds read low 1.01 | S. cerevisiae deletion strains, locus YPL055C, strain LGE1, active compounds read low 1.02 | S. cerevisiae deletion strains, locus YPL078C, strain atp4, active compounds read low 1.02 | S. cerevisiae deletion strains, locus YPL106C, strain sse1, active compounds read low 1.02 | S. cerevisiae deletion strains, locus YPL240C, strain hsp82, active compounds read low 1 | S. cerevisiae deletion strains, locus YPL256C, strain CLN2, active compounds read low 1.05 | S. cerevisiae deletion strains, locus YPR119W, strain clb2, active compounds read low 1.02 | S. cerevisiae deletion strains, locus YPR141C, strain kar3, active compounds read low 1.02 | S. cerevisiae deletion strains, locus YPR163C, strain tif3, active compounds read low 1.02 | S. cerevisiae deletion strains, locus YPR167C, strain met16, active compounds read low 1.02 | S. cerevisiae deletion strains, strain wtn01, active compounds read low 0.996 | S. cerevisiae strains, strain wild type, active compounds read low 1.01
